Results on eight compounds are retold here after PubChem BioAssay (NCI).

The panel holds about 83,000 compounds, 20% with a hit somewhere; the sample as a whole holds those more often.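 In brief: 96-well plates, 48 h treatment, single concentration, percent growth endpoint.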 A number with no mark means an inactive call. Calls of active or inactive are those of the source. Rule for the calls: active = growth percent below 10; inactive = the rest.

Test systems include NCI-H23 lung; NCI-H226 lung; NCI-H322M lung; HOP-62 NSCLC; NCI-H460 lung; HOP-92 NSCLC; NCI-H522 lung; A549/ATCC NSCLC; 786-0 renal; COLO 205 colon; DU-145 prostate; K-562 leukemia; MALME-3M melanoma; MDA-MB-231 breast; RXF 393 renal; SF-268 CNS; SF-295 CNS; SF-539 CNS; UACC-257 melanoma; M14 melanoma.
Holding throughout (assay): NCI-60 one-dose screen, 48 h (100 = growth as untreated, 0 = no growth, -100 = all killed)
What all share (conditions): 10 µM unless noted

For `COC(=O)c1cc(-c2ccc(OC)c(OC)c2)[nH]c1N/N=C/c1c(Cl)cccc1Cl`, the growth with NCI-H23 lung is 40.7%; in the experiment with NCI-H226 lung, 62.4%; in the experiment on NCI-H322M lung, 55.1%; in the experiment on HOP-62 NSCLC it was -7.06% (active); in the experiment with NCI-H460 lung, 14.6%; in the experiment on HOP-92 NSCLC, 52.7%. Further, the growth in the experiment with NCI-H522 lung was 13.7%; with A549/ATCC NSCLC it was 43%; in the experiment with 786-0 renal, 8.47% (active); in the experiment on COLO 205 colon, 28%; in the experiment with DU-145 prostate, 21.2%; with K-562 leukemia it was 19.9%. In addition, the growth was 46.8% with MALME-3M melanoma; 41.1% with MDA-MB-231 breast; -10.4% (active) in the experiment on RXF 393 renal; 43.6% with SF-268 CNS; -0.264% (active) with SF-295 CNS; -15.2% (active) in the experiment with SF-539 CNS. The growth in the experiment with UACC-257 melanoma is 49.3%; in the experiment with M14 melanoma it was 0.331% (active).
Consider `Cc1ccc(C(F)(F)F)cc1N1CCN(C(=O)[C@H]2C[C@H]2c2ccc(C(F)(F)F)nc2)CC1`, for which the growth in the experiment on NCI-H23 lung was 95.5%; with NCI-H226 lung it was 84.3%; in the experiment with NCI-H322M lung it was 99.1%; in the experiment on HOP-62 NSCLC, 97.7%; in the experiment on NCI-H460 lung, 106%; with HOP-92 NSCLC, 60.5%. For the same compound, the growth in the experiment with NCI-H522 lung was 72%; in the experiment on A549/ATCC NSCLC, 81.5%; with 786-0 renal, 93%; with COLO 205 colon it was 91.6%; in the experiment with DU-145 prostate it was 105%; in the experiment on K-562 leukemia, 78.1%. The growth is 94% in the experiment on MALME-3M melanoma; 91.3% with MDA-MB-231 breast; 92.8% in the experiment with RXF 393 renal; 91.3% with SF-268 CNS; 94.7% with SF-295 CNS; 88.6% with SF-539 CNS. Besides, the growth was 92.7% in the experiment with UACC-257 melanoma and 97.5% in the experiment on M14 melanoma.
Take `O=C(Nc1ncc(Cc2ccccc2)s1)c1cc(-c2ccccc2)nc2ccccc12`: the growth with NCI-H23 lung was 89.3%; with NCI-H226 lung, 89.3%; in the experiment with NCI-H322M lung, 99.1%; with HOP-62 NSCLC it was 94.1%; with NCI-H460 lung, 101%; with HOP-92 NSCLC it was 84.1%. In addition, the growth was 87.6% in the experiment with NCI-H522 lung; 98.2% with A549/ATCC NSCLC; 105% with 786-0 renal; 100% in the experiment on COLO 205 colon; 110% with DU-145 prostate; 103% in the experiment on K-562 leukemia. Moreover, the growth is 98% in the experiment with MALME-3M melanoma; 104% with MDA-MB-231 breast; 90.5% in the experiment with RXF 393 renal; 103% in the experiment with SF-268 CNS; 107% in the experiment on SF-295 CNS; 101% in the experiment with SF-539 CNS. The growth in the experiment on UACC-257 melanoma was 92.9%; in the experiment with M14 melanoma, 93.3%.
Consider `COc1ccc(/C=N/NC(=O)Cn2nnc3ccccc32)cc1`, for which the growth in the experiment on NCI-H23 lung was 101%; in the experiment with NCI-H226 lung it was 96.4%; in the experiment with NCI-H322M lung it was 89.1%; with HOP-62 NSCLC, 99.9%; in the experiment on NCI-H460 lung it was 96.6%; in the experiment with HOP-92 NSCLC it was 104%. The growth was 90.9% in the experiment on NCI-H522 lung; 96.5% with A549/ATCC NSCLC; 103% in the experiment on 786-0 renal; 109% with COLO 205 colon; 117% in the experiment with DU-145 prostate; 93% in the experiment with K-562 leukemia. Besides, the growth with MALME-3M melanoma is 103%; in the experiment on MDA-MB-231 breast it was 107%; with RXF 393 renal, 93.7%; in the experiment with SF-268 CNS it was 85.5%; with SF-295 CNS, 103%; in the experiment with SF-539 CNS, 105%. Further, the results for the growth with UACC-257 melanoma and with M14 melanoma were 95.2% and 109%, respectively.
On to `c1ccc2cc(Cn3cc[n+](Cc4ccc5ccccc5c4)c3)ccc2c1`, for which the growth in the experiment with NCI-H23 lung was 41.6%; in the experiment on NCI-H226 lung, 52.1%; in the experiment on NCI-H322M lung it was 62.8%; with HOP-62 NSCLC, 42.1%; in the experiment with NCI-H460 lung, 39.6%; in the experiment with HOP-92 NSCLC, -13.3% (active). Also, the growth was -11.7% (active) with NCI-H522 lung; 67.6% with A549/ATCC NSCLC; 52.2% with 786-0 renal; -73.9% (active) in the experiment with COLO 205 colon; 53.2% in the experiment on DU-145 prostate; 22.5% with K-562 leukemia. Also, the growth was 13.8% in the experiment on MALME-3M melanoma; 18.7% in the experiment on MDA-MB-231 breast; 35.1% with RXF 393 renal; 32.1% with SF-268 CNS; 70.3% in the experiment with SF-295 CNS; 50.2% with SF-539 CNS. For the same compound, the values for the growth with UACC-257 melanoma and with M14 melanoma were -9.54% (active) and 16.1%, respectively.
Regarding `COc1cc(OCc2cccc(-c3ccccc3)c2C)cc(OC)c1CN1CCCCC1C(=O)NCCOCCOCCN` (stereo not given), the growth in the experiment with NCI-H23 lung was 86.8%; in the experiment with NCI-H226 lung, 86.4%; with NCI-H322M lung it was 89.6%; in the experiment on HOP-62 NSCLC it was 89.8%; with NCI-H460 lung it was 41.8%; with HOP-92 NSCLC, 46.4%. Moreover, the growth in the experiment on NCI-H522 lung was 93.3%; with A549/ATCC NSCLC, 70.6%; with 786-0 renal, 90.8%; in the experiment with COLO 205 colon, 20%; in the experiment on DU-145 prostate it was 65.7%; with K-562 leukemia, -19.8% (active). For the same compound, the growth with MALME-3M melanoma is 54.1%; with MDA-MB-231 breast it was 57.5%; with RXF 393 renal, 59%; with SF-268 CNS, 87%; with SF-295 CNS, 89.3%; in the experiment with SF-539 CNS, 87.7%. For the same compound, the growth in the experiment with UACC-257 melanoma was 99.7%; with M14 melanoma, -27.5% (active).
Turning to `C=CCOC(=O)C1=C(C)N(CC)C(=O)N(CC)C1c1c(Cl)n(C)c2ccccc12` (stereo not given), the growth in the experiment on NCI-H23 lung is 78.7%; in the experiment with NCI-H226 lung, 95.1%; in the experiment with NCI-H322M lung it was 74.4%; in the experiment with HOP-62 NSCLC, 84.1%; with NCI-H460 lung, 88.1%; in the experiment with HOP-92 NSCLC it was 21.6%. The growth is 84.8% in the experiment with NCI-H522 lung; 63.7% with A549/ATCC NSCLC; 91.9% with 786-0 renal; 96.9% in the experiment on COLO 205 colon; 99.4% in the experiment on DU-145 prostate; 93% with K-562 leukemia. Further, the growth was 96.2% in the experiment with MALME-3M melanoma; 80.6% with MDA-MB-231 breast; 98.3% with RXF 393 renal; 87.3% with SF-268 CNS; 69.3% in the experiment on SF-295 CNS; 88.2% in the experiment on SF-539 CNS. Moreover, the growth is 89.9% with UACC-257 melanoma and 75.1% in the experiment with M14 melanoma.
With `CCOC(=O)c1ccc2c(c1)c1c(C)c3cnccc3c(C)c1n2C`, the growth in the experiment on NCI-H23 lung is -51.2% (active); in the experiment with NCI-H226 lung it was -33.6% (active); with NCI-H322M lung, -14.1% (active); with HOP-62 NSCLC it was -47.3% (active); in the experiment on NCI-H460 lung, -17.2% (active); in the experiment on HOP-92 NSCLC, -24.2% (active). The growth was -79.1% (active) with NCI-H522 lung; -11.8% (active) in the experiment on A549/ATCC NSCLC; -95.7% (active) with 786-0 renal; -63.9% (active) in the experiment with COLO 205 colon; -17% (active) in the experiment on DU-145 prostate; 0.0057% (active) in the experiment with K-562 leukemia. In addition, the growth in the experiment with MALME-3M melanoma was -91.3% (active); with MDA-MB-231 breast, -55.9% (active); in the experiment with RXF 393 renal it was -83% (active); with SF-268 CNS it was -15.9% (active); with SF-295 CNS, -24.3% (active); with SF-539 CNS, -95.8% (active). In addition, the growth was -42.2% (active) in the experiment on UACC-257 melanoma and -88.3% (active) in the experiment on M14 melanoma.
